# Assay results published in PubChem BioAssay (EPA / NIEHS).
# Records with an inconclusive call do not appear. Activity calls are given as the source filed them. How the source made its calls, unless noted: active means hit-call score of the fitted dose curve at least 0.9, where 1 is the maximum; inactive means score below 0.9.
# Assays:
# [1] = ATG_CRE_CIS: Attagene CIS-FACTORIAL HepG2 Assay for human cAMP Responsive Element (CRE) binding protein 3 (AID 2282926); conditions: HepG2 CRE cis-reporter, Attagene multiplexed mRNA; actives raise or lower the signal
# Summary of the method: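 Liver-derived HepG2, transfected with a CRE-containing reporter panel, exposed 24 h; transcript levels sized and quantified by capillary electrophoresis of labelled amplicons; signal changes either way referenced to vehicle.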
# [2] = ATG_DR4_LXR_CIS: Attagene CIS-FACTORIAL HepG2 Assay for human Liver X Receptor (LXR), DR4 submotif (AID 2282929); conditions: HepG2 Attagene DR4 cis-reporter, mRNA transcription; actives raise or lower the signal
# Summary of the method: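 Total RNA from 24 h-treated, MRTU-transfected HepG2 cells underwent reverse transcription, PCR, fluorescent primer extension and restriction digestion before capillary electrophoresis. Both increases and decreases in reporter signal were fitted against DMSO.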
# [3] = ATG_Ets_CIS: Attagene CIS-FACTORIAL HepG2 Assay for human Erythroblast Transformation Specific (ETS) (AID 2282941); conditions: HepG2 ETS cis-reporter transcription, actives raise or lower the signal
# Summary of the method: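 Multiplexed reporter transcript profiling: HepG2, 24 h treatment, total RNA to cDNA, PCR, 6-FAM labelling, HpaI cut, capillary electrophoresis. Gain- or loss-of-signal fitted against DMSO.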
# [4] = target: Hypoxia-inducible factor 1-alpha (Homo sapiens) (UniProt Q16665); test: ATG_HIF1a_CIS: Attagene CIS-FACTORIAL HepG2 Assay for human Hypoxia Inducible Factor 1 (HIF1A) (AID 2282951); conditions: HepG2 Attagene cis-factorial HIF1a reporter transcription; actives raise or lower the signal
# Hypoxia-inducible factor 1-alpha (Homo sapiens), sequence (Q16665 whole entry, looked up): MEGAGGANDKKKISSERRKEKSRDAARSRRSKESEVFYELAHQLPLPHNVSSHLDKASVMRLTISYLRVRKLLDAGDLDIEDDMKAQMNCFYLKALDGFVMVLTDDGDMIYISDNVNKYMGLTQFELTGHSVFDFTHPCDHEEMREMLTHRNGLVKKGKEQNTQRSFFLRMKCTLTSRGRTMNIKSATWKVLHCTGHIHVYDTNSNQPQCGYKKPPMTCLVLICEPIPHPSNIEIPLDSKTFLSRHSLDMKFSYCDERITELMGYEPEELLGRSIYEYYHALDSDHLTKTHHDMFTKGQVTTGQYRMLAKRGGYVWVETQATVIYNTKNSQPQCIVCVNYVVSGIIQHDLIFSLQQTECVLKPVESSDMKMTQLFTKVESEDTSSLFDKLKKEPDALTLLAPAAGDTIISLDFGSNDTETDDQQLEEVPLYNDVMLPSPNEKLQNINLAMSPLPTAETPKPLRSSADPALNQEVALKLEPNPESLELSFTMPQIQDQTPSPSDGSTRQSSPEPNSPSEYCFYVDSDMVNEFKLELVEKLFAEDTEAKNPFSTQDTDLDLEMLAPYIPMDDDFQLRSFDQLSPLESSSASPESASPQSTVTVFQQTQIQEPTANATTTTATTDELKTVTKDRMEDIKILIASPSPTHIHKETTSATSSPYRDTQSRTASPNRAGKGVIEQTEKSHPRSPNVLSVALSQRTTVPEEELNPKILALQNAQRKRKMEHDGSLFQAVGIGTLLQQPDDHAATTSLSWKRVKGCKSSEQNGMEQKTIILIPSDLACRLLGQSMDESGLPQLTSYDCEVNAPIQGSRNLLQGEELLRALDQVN
# Summary of the method: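 After 24 h chemical exposure of reporter-transfected HepG2 cells, reporter cDNA was PCR-amplified, labelled by 6-FAM primer extension (2 min 95 C, 20 s 68 C, 10 min 72 C), HpaI-cut (2 h, 37 C) and analysed by CE.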
# [5] = target: Heat shock factor protein 1 (Homo sapiens) (UniProt Q00613); test: ATG_HSE_CIS: Attagene CIS-FACTORIAL HepG2 Assay for human Heat Shock Transcription Factor 1 (HSE) (AID 2282953); conditions: HepG2 HSE cis-reporter, Attagene RNA transcription; actives raise or lower the signal
# Heat shock factor protein 1 (Homo sapiens), sequence (Q00613 whole entry, looked up): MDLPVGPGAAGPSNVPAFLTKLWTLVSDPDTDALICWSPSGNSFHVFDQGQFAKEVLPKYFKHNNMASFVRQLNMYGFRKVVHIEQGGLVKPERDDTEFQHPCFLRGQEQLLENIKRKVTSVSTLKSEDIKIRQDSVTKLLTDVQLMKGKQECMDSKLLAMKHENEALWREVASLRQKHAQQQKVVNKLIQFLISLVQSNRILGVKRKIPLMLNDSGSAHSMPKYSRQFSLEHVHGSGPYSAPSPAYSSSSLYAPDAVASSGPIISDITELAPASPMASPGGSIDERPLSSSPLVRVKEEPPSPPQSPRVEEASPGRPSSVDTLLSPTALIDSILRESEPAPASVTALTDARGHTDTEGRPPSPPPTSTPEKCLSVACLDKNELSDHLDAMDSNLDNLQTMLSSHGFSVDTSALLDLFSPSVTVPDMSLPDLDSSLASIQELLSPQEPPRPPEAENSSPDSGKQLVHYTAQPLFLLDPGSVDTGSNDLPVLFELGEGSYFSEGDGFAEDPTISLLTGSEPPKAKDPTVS
# Summary of the method: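 HepG2 cells transfected with cis-promoter reporter units sensing endogenous transcription factor activity; reporter mRNA quantified 24 h post-dose by RT-PCR and capillary electrophoresis of 6-FAM-labelled products. Bidirectional fitting against DMSO.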
# [6] = target: Paired box protein Pax-6 (Homo sapiens) (UniProt P26367); test: ATG_Pax6_CIS: Attagene CIS-FACTORIAL HepG2 Assay for human Paired Box 6 (PAX6) (AID 2282956); conditions: HepG2 CIS-FACTORIAL PAX6 reporter transcription, RNA readout; actives raise or lower the signal
# Paired box protein Pax-6 (Homo sapiens), sequence (P26367 whole entry, looked up): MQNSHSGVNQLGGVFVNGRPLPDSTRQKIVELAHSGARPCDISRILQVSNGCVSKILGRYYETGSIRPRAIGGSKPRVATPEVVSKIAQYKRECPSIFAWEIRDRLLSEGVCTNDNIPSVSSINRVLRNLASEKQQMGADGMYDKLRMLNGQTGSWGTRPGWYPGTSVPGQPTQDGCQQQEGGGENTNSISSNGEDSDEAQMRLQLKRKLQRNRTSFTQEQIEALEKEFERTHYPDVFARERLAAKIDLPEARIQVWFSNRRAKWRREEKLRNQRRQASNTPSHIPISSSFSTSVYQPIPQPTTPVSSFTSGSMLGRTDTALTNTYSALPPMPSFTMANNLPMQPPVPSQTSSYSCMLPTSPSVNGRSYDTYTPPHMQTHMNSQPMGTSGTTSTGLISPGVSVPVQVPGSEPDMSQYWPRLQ
# Summary of the method: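 Values derive from bidirectional curve fitting of reporter mRNA signal relative to DMSO. HepG2 cells bearing transfected cis-regulated MRTUs were exposed for 24 h; transcripts were read by RT-PCR and capillary electrophoresis.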
# [7] = target: Signal transducer and activator of transcription 3 (Homo sapiens) (UniProt P40763); test: ATG_STAT3_CIS: Attagene CIS-FACTORIAL HepG2 Assay for human Signal Transducer and Activator of Transcription 3 (STAT3) (AID 2282963); conditions: HepG2, Attagene cis-factorial STAT3 reporter transcription; actives raise or lower the signal
# Signal transducer and activator of transcription 3 (Homo sapiens), sequence (P40763 whole entry, looked up, the tested form may be a part): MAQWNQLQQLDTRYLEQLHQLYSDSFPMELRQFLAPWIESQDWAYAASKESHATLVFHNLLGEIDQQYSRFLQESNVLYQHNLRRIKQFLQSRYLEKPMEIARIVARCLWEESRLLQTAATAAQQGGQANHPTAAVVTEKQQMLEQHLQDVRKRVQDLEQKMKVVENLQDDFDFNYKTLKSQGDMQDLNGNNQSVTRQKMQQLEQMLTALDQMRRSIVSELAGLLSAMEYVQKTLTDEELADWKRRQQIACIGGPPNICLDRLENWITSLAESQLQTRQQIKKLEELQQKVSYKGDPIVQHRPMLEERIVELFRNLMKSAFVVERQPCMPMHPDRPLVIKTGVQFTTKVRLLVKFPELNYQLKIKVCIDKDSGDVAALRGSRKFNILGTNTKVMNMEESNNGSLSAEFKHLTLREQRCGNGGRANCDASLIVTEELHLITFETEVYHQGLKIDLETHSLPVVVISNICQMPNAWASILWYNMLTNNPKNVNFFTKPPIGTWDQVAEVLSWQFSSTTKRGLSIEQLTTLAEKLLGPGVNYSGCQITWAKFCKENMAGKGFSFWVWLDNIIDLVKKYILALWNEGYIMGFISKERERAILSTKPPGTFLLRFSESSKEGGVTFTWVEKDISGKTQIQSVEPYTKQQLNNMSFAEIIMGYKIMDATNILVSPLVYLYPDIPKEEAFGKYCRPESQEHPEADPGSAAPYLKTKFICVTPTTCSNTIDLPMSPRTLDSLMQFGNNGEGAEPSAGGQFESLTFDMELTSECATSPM
# Summary of the method: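 Readout: fluorescent reporter mRNA fragments resolved by capillary electrophoresis. Setup: HepG2 transfected with MRTUs reporting endogenous transcription-factor activity, dosed 24 h. Gain or loss of signal fitted bidirectionally against DMSO control.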
# [8] = ATG_TA_CIS: Attagene CIS-FACTORIAL HepG2 Assay for human TA Basal Promoter (AID 2282964); conditions: HepG2 Attagene CIS-factorial TA basal promoter reporter; actives raise or lower the signal
# Summary of the method: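 HepG2 cells transiently transfected with multiple reporter units under cis promoter elements, reporting endogenous transcription factor activity; this endpoint tracks the TA basal promoter as background control. Reporter mRNA after 24 h dosing measured by RT-PCR/capillary electrophoresis; bidirectional fits versus DMSO.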
# [9] = ATG_TCF_b_cat_CIS: Attagene CIS-FACTORIAL HepG2 Assay for human T-Cell-Factor with beta-catenin (TCF/b-cat) (AID 2282965); conditions: HepG2 TCF/beta-catenin cis-reporter transcription, actives raise or lower the signal
# Summary of the method: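 HepG2, transient MRTU transfection, cis-element-driven reporters (endogenous TFs). 24 h compound exposure. Readout: reporter mRNA by RT-PCR + 6-FAM primer extension, HpaI digest, capillary electrophoresis. Gain/loss fit vs DMSO baseline.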
# [10] = ATG_TAL_CIS: Attagene CIS-FACTORIAL HepG2 Assay for human TAL Basal Promoter (AID 2282966); conditions: HepG2 Attagene cis-factorial TAL promoter reporter; actives raise or lower the signal;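 further: background control endpoint measuring basal TAL promoter reporter mRNA not a specific factor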
# Summary of the method: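 Human hepatoma HepG2 cells, transfected with promoter-regulated reporter units, were treated 24 h. Reporter transcript levels, measured through RT-PCR and capillary electrophoresis, were fitted for gain or loss relative to DMSO.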
# [11] = target: X-box-binding protein 1 (Homo sapiens) (UniProt P17861); test: ATG_Xbp1_CIS: Attagene CIS-FACTORIAL HepG2 Assay for human X-box Binding Protein 1 (XBP1) (AID 2282972); conditions: HepG2 XBP1 cis-element reporter, Attagene multiplex; actives raise or lower the signal
# X-box-binding protein 1 (Homo sapiens), sequence (P17861 whole entry, looked up): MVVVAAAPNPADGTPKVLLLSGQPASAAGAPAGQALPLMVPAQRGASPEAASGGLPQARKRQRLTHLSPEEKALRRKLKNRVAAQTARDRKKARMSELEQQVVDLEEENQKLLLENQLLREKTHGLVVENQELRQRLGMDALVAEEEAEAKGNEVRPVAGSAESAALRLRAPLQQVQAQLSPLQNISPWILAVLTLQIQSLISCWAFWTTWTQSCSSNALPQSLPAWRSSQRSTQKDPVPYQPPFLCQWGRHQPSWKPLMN
# Summary of the method: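 Human hepatoma HepG2, cis-element reporter system, 24 h treatment; mRNA quantified by RT-PCR/CE fluorescence; fit relative to DMSO.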
# [12] = target: Transcriptional activator Myb (Homo sapiens) (UniProt P10242); test: ATG_Myb_CIS: Attagene CIS-FACTORIAL HepG2 Assay for human Myeloblastosis (Myb) Proto-Oncogene Transcription Factor (AID 2282986); conditions: HepG2 Attagene CIS-FACTORIAL Myb reporter transcription; actives raise or lower the signal
# Transcriptional activator Myb (Homo sapiens), sequence (P10242 whole entry, looked up): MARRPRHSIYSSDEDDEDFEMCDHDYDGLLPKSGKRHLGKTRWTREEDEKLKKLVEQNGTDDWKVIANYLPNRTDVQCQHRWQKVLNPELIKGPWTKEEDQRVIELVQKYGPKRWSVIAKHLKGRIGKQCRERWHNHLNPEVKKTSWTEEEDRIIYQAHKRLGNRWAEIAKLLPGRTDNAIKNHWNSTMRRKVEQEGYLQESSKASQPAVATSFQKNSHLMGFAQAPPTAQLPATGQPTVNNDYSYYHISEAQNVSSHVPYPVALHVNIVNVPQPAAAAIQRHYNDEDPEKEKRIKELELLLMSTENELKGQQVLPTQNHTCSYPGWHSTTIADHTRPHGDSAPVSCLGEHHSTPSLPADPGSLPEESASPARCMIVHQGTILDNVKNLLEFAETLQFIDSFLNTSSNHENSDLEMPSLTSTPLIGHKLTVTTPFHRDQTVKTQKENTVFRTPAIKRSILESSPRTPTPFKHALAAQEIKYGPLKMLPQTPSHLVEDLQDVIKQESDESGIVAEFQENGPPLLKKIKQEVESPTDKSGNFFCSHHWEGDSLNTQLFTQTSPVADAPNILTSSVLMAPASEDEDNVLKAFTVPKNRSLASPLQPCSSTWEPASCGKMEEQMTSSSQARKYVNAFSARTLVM
# Summary of the method: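 After 24 h of compound dosing, total RNA from transfected HepG2 cells is reverse-transcribed and the reporter sequences amplified, labeled and separated by capillary electrophoresis. Values come from bidirectional fitting against DMSO.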
# [13] = ATG_NFI_CIS: Attagene CIS-FACTORIAL HepG2 Assay for human Nuclear Factor I (NFI) (AID 2282989); conditions: HepG2 cis-regulatory reporter, NFI response element transcription; actives raise or lower the signal
# Summary of the method: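 Endogenous TF activity in HepG2 cells transiently transfected with cis-element-driven multiplexed reporter units, read 24 h after dosing. Reporter mRNA quantified by RT-PCR, 6-FAM labelling, HpaI digestion and capillary electrophoresis; bidirectional fit versus DMSO.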
# [14] = target: Myc proto-oncogene protein (Homo sapiens) (UniProt P01106); test: ATG_Myc_CIS: Attagene CIS-FACTORIAL HepG2 Assay for human Myelocytomatosis (Myc) Proto-Oncogene Transcription Factor (AID 2282990); conditions: HepG2, Attagene cis-reporter transcription factor activity; actives raise or lower the signal
# Myc proto-oncogene protein (Homo sapiens), sequence (P01106 whole entry, looked up, the tested form may be a part): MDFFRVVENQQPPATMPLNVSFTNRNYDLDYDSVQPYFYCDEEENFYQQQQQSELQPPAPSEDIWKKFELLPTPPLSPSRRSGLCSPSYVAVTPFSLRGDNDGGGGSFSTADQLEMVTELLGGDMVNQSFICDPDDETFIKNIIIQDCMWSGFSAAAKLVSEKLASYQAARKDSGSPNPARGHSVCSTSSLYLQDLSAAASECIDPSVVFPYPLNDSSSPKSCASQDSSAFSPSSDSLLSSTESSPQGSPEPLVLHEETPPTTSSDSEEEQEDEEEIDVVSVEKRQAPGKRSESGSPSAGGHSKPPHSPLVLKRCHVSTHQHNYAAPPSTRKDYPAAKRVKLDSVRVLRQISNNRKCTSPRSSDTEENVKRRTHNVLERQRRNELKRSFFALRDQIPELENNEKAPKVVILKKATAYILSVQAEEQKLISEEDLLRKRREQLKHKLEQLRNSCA
# Summary of the method: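 Read-out: fluorescent reporter mRNA fragments resolved by capillary electrophoresis after RT-PCR. Human HepG2 liver cells carried transfected cis-element reporter units and were dosed for 24 h. Gain or loss of signal fitted relative to DMSO baseline.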
# [15] = ATG_NRF2_ARE_CIS: Attagene CIS-FACTORIAL HepG2 Assay for human Nuclear Factor Erythroid 2 Related Factor 2 (NFR2) response to Antioxidant Response Elements (ARE) (AID 2282992); conditions: HepG2 Attagene ARE/NRF2 reporter, transcription factor activity; actives raise or lower the signal;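 on AC50: reporter mRNA level measured by RT-PCR and capillary electrophoresis fluorescence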
# Summary of the method: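 Fluorescence intensity of reporter-specific cDNA fragments, separated by capillary electrophoresis, reflects mRNA induction in transfected HepG2 cells at 24 h. Activity is fitted bidirectionally, DMSO serving as baseline.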
# [16] = ATG_Oct_MLP_CIS: Attagene CIS-FACTORIAL HepG2 Assay for human Octamer-Binding Transcription Factor (Oct) (AID 2282993); conditions: HepG2 Attagene cis-factorial Oct reporter, mRNA; actives raise or lower the signal
# Summary of the method: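 HepG2 cells transiently transfected with cis-element-driven reporter transcription units (endogenous TF activity); 24 h compound exposure. Reporter mRNA quantified by RT-PCR, 6-FAM labelling, HpaI digestion and capillary electrophoresis; bidirectional fit versus DMSO baseline.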
# [17] = target: Cellular tumor antigen p53 (Homo sapiens) (UniProt P04637); test: ATG_p53_CIS: Attagene CIS-FACTORIAL HepG2 Assay for human p53 Transcription Factor (AID 2282994); conditions: HepG2 p53 cis-element reporter, Attagene mRNA; actives raise or lower the signal
# Cellular tumor antigen p53 (Homo sapiens), sequence (P04637 whole entry, looked up): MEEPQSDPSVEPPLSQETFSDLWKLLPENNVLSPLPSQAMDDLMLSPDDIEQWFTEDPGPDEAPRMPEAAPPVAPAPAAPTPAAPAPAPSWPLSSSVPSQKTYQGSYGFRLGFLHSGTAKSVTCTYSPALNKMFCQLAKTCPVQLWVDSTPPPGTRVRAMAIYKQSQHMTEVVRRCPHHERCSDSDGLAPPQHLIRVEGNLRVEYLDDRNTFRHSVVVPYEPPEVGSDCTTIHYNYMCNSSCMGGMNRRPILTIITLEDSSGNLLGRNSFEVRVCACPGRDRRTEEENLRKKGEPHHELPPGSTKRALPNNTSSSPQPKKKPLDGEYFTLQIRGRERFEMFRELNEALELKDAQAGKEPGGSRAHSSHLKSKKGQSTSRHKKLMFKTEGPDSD
# Summary of the method: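 Transiently transfected HepG2 (multiple cis reporter transcription units); exposure 24 h; reporter RNA via RT-PCR, 6-FAM extension, 2 h HpaI digest at 37 C, CE detection; DMSO baseline.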
# [18] = target: Nuclear receptor subfamily 1 group I member 2 (Homo sapiens) (UniProt O75469); test: ATG_PXR_TRANS: Attagene TRANS-FACTORIAL HepG2 Assay for human Pregnane X Receptor (PXR) (AID 2283008; active means hit-call score of the fitted dose curve at least 0.9, where 1 is the maximum)
# Nuclear receptor subfamily 1 group I member 2 (Homo sapiens), sequence (O75469 whole entry, looked up, the tested form may be a part): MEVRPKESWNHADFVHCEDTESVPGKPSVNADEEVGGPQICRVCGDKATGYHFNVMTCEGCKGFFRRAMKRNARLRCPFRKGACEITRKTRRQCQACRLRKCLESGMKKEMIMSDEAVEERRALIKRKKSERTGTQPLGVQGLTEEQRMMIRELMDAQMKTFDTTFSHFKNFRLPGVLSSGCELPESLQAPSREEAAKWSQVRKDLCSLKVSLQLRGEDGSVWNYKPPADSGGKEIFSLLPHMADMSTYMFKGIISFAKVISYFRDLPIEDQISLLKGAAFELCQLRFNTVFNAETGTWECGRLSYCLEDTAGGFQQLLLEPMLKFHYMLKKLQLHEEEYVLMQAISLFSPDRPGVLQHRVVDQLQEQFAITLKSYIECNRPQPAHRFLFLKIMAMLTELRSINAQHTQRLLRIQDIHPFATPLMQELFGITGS
# Summary of the method: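 Transient HepG2 transfectants carrying multiplexed reporter transcription units; PXR activity read through a Gal4 chimera. 24 h exposure. RT-PCR/CE fluorescence; upward curve fit referenced to DMSO.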
# [19] = ATG_XTT_Cytotoxicity: Cytotoxicity Assessment in the Attagene TRANS-FACTORIAL HepG2 Assay (AID 2283584; active means hit-call score of the fitted dose curve at least 0.9, where 1 is the maximum)
# Summary of the method: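 24 h chemical exposure of reporter-transfected HepG2; XTT signal loss vs DMSO indicates cytotoxicity.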
# [20] = ATG_AP_1_CIS: Attagene CIS-FACTORIAL HepG2 Assay for human Activator Protein 1 (AP-1) (AID 2282931); conditions: HepG2 Attagene cis-factorial AP-1 reporter mRNA; actives raise or lower the signal
# Summary of the method: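 HepG2, transient cis-reporter transfection; 24 h; readout RT-PCR/CE fluorescence; DMSO baseline, gain and loss fitted.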
structure (smiles),measurement,setting,value
N#CCN(CC#N)CCN(CC#N)CC#N,outcome,[1],inactive
same,outcome,[2],inactive
same,outcome,[3],inactive
same,outcome,[4],inactive
same,outcome,[5],inactive
same,outcome,[6],inactive
same,outcome,[7],inactive
same,outcome,[8],inactive
same,outcome,[9],inactive
same,outcome,[10],inactive
same,outcome,[11],inactive
same,outcome,[12],inactive
same,outcome,[13],inactive
same,outcome,[14],inactive
same,outcome,[15],inactive
same,outcome,[16],inactive
same,outcome,[17],inactive
same,outcome,[18],inactive
same,outcome,[19],inactive
CC(=O)c1nccs1,outcome,[2],inactive
same,outcome,[20],inactive
same,outcome,[3],inactive
same,outcome,[4],inactive
same,outcome,[5],inactive
same,outcome,[6],inactive
same,outcome,[7],inactive
same,outcome,[8],inactive
same,outcome,[9],inactive
same,outcome,[10],inactive
same,outcome,[11],inactive
same,outcome,[12],inactive
same,outcome,[13],inactive
same,outcome,[14],inactive
same,outcome,[15],inactive
same,outcome,[16],inactive
same,outcome,[17],inactive
same,outcome,[19],inactive
CCC(C)C1N=C(C)C(C)S1 (stereo unspecified),outcome,[2],inactive
same,outcome,[20],inactive
same,outcome,[3],inactive
same,outcome,[4],inactive
same,outcome,[5],inactive
same,outcome,[6],inactive
same,outcome,[7],inactive
same,outcome,[8],inactive
same,outcome,[9],inactive
same,outcome,[10],inactive
same,outcome,[11],inactive
same,outcome,[12],inactive
same,outcome,[13],inactive
same,outcome,[14],inactive
same,outcome,[15],inactive
same,outcome,[16],inactive
same,outcome,[17],inactive
same,AC50,[18],4.45 µM (active)
same,outcome,[19],inactive
CCCCCC[C@@H](O)C/C=C\CCCCCCCC(=O)O,outcome,[1],inactive
same,AC50,[2],70.4 µM (active)
same,outcome,[3],inactive
same,outcome,[4],inactive
same,AC50,[5],187 µM (active)
same,AC50,[7],160 µM (active)
same,outcome,[8],inactive
same,AC50,[9],60.1 µM (active)
same,outcome,[10],inactive
same,outcome,[11],inactive
same,AC50,[12],123 µM (active)
same,AC50,[13],153 µM (active)
same,outcome,[14],inactive
same,AC50,[15],100 µM (active)
same,outcome,[16],inactive
same,outcome,[17],inactive
same,outcome,[18],inactive
same,outcome,[19],inactive
NC(=O)c1ccc(N)cc1,outcome,[2],inactive
same,outcome,[20],inactive
same,outcome,[3],inactive
same,outcome,[4],inactive
same,outcome,[5],inactive
same,outcome,[6],inactive
same,outcome,[7],inactive
same,outcome,[8],inactive
same,outcome,[9],inactive
same,outcome,[10],inactive
same,outcome,[11],inactive
same,outcome,[12],inactive
same,outcome,[13],inactive
same,outcome,[14],inactive
same,outcome,[16],inactive
same,outcome,[17],inactive
same,outcome,[19],inactive
O=C(C1CCCCC1)N1CC(=O)N2CCc3ccccc3C2C1 (stereo unspecified),outcome,[1],inactive
same,outcome,[5],inactive
same,outcome,[6],inactive
same,outcome,[7],inactive
same,outcome,[8],inactive
same,outcome,[9],inactive
same,outcome,[10],inactive
same,outcome,[11],inactive
same,outcome,[12],inactive
same,outcome,[13],inactive
same,outcome,[14],inactive
same,outcome,[16],inactive
same,outcome,[17],inactive
same,AC50,[18],8.4 µM (active)
CC(=O)Nc1c(I)c(NC(C)=O)c(I)c(C(=O)O)c1I,outcome,[2],inactive
same,outcome,[20],inactive
same,outcome,[3],inactive
same,outcome,[5],inactive
same,outcome,[6],inactive
same,outcome,[7],inactive
same,outcome,[8],inactive
same,outcome,[9],inactive
same,outcome,[10],inactive
same,outcome,[11],inactive
same,outcome,[12],inactive
same,outcome,[13],inactive
same,outcome,[14],inactive
same,outcome,[15],inactive
same,outcome,[16],inactive
same,outcome,[19],inactive
